Compound activity as filed in PubChem.
Pf growth 48h – Primary qHTS for delayed death inhibitors of the malarial parasite plastid, 48 hour incubation; P. falciparum luciferase growth in erythrocytes, 48 h; actives 5.9% (n = 310,000); Potency, µM (series often up to 28.7 µM), most hits filed as inhibitors
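Compounds are pin-transferred into medium, infected erythrocytes (2% hematocrit, 0.1% parasitemia final) are added, and plates sit one parasite generation at 37 C in 5% CO2. Detection reagent is then added and luminescence measured.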
HCV inh – qHTS Assay for Inhibitors of Hepatitis C Virus (HCV). Huh7.5.1 HCVcc-Cre infection, luciferase reporter, 44 h. Potency, µM (titrated, usually from 41.8 µM), most hits filed as inhibitors. actives 3.4% (n = 340,000)
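HCVcc-Cre virus at an moi near 0.5 was added right after compound to cells cultured 4 h from seeding (1,000 cells/well). Luciferase activity was determined 44 h later, 15 min after substrate addition at RT.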
AMA1-RON2 inh – qHTS for Inhibitors of AMA1-RON; Towards Development of Antimalarial Drug Lead: Primary Screen; actives 0.2% (n = 360,000); AlphaScreen AMA1-biotinylated RON2 peptide binding; Plasmodium falciparum AMA1 (3D7) - RON2 peptide interaction; Potency, µM (highest dose often 58.2 µM), actives largely listed as inhibitors; AID 720542, 2013; note: nearly all actives have a fitted effect of over 45% in size
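AMA1 (3D7) with his tag at 25 nM final met compounds first, then biotinylated RON2 peptide at 25 nM; detection used donor plus acceptor beads, 10 µg/mL apiece, read by AlphaScreen after 30 min at room temperature.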
Pf growth 96h – Primary qHTS for delayed death inhibitors of the malarial parasite plastid, 96 hour incubation; Potency, µM (doses to about 28.7 µM), hits mostly inhibitors; P. falciparum luciferase reporter growth, 96 h; AID 504834, 2011; actives 6.9% (n = 320,000)
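Cell-based qHTS: luciferase-tagged P. falciparum in erythrocytes (2% hematocrit, 0.05% parasitemia final) incubated with compounds for 96 hours, 37 C, 5% CO2; luciferase detection reagent then added and luminescence measured.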
Each line names hits and unclear results; the compound was inactive in the other large screens. Rows were chosen to be rich in hits. Some 11% of all compounds tested hit in one or more screens of this group. Calls come from the whole dose curve; as a rule, active = well fitted curve in the direction sought with a large enough effect; inconclusive = small, poorly fitted or top-dose-only effect, or another doubt; inactive = no such curve, though single readings can be large; an effect the other way counts as inactive or inconclusive.

CCOC(=O)c1ccc(S(=O)(=O)NCC(c2ccc(N(C)C)cc2)c2c[nH]c3ccccc23)cc1 (stereo not drawn)	AMA1-RON2 inh 14.1µM
CN1CCN(c2nc(-c3cccs3)nc3ccccc23)CC1	HCV inh inconclusive, Pf growth 96h inconclusive
CCC(CO)Oc1cc(NCc2ccc(C)cc2)c2ncn(C(C)C)c2c1 (stereo not drawn)	HCV inh inconclusive (no result: Pf growth 48h, Pf growth 96h)
Cc1cc(C)n2nc(SCCCC(=O)c3ccc(F)cc3)nc2n1	Pf growth 96h inconclusive
Cc1cccc(NC(=S)N=Nc2c(O)n(CN3CCOCC3)c3ccccc23)c1C	Pf growth 48h 4.7µM
COc1ccccc1C(=O)NC(=O)Nc1c(C)cc(C)cc1C	HCV inh 12.6µM
COc1ccc(C)cc1Nc1n[n+](-c2ccccc2)c(-c2ccc(OC)c(OC)c2OC)s1	Pf growth 48h inconclusive, Pf growth 96h 1.04µM
O=C(O)/C=C\C(=O)NCc1cccnc1	Pf growth 96h 2.6µM
CN(C)S(=O)(=O)c1cccc(NC(=O)C2Cc3ccccc3CN2C(=O)c2ccco2)c1 (stereo not drawn)	Pf growth 48h inconclusive, Pf growth 96h inconclusive
Cc1ccc(C(=O)c2cnc3cc4c(cc3c2S(=O)(=O)c2ccccc2)OCCO4)cc1	Pf growth 48h 3.29µM, Pf growth 96h inconclusive
COc1ccc(C(=O)N2CCCC(Nc3ccc(F)cc3)C2)cc1F (stereo not drawn)	Pf growth 96h 10µM
CCN1Cc2c(/C=C/c3ccccc3)nc3ccc(OC)cc3c2N(c2cccc(Cl)c2)C1	Pf growth 48h 2.1µM, HCV inh 18µM, Pf growth 96h 3.3µM
CC(C)c1ccccc1OCCCCCNCCO	Pf growth 48h 4.15µM, HCV inh inconclusive, Pf growth 96h 4.15µM
C=C(C)Cn1c(N2CCN(c3ccc(OC)cc3)CC2)nc2c1c(=O)n(C)c(=O)n2C	HCV inh inconclusive
Cc1nn(CC(=O)Nc2ccc(N3CCOCC3)cc2)c(C)c1Cl	none (no result: HCV inh)
C#CCn1cc(/C=C2\NC(=O)NC2=O)c2ccccc21	AMA1-RON2 inh inconclusive
O=C(CNCc1ccc(Cl)cc1)Nc1cc(S(=O)(=O)N2CCCC2)ccc1Cl	HCV inh 7.9µM (no result: Pf growth 48h, Pf growth 96h)
CCn1c(SCC(=O)Nc2nc3ccc(OC)cc3s2)nc2c1c(=O)n(C)c(=O)n2C	HCV inh 4µM
Cc1ccc(CNC(=O)c2nn(C)c(C)c2[N+](=O)[O-])cc1	none
NC(=O)CCn1c(C(=O)c2cc(Cl)c(N)c(Cl)c2)c2ccccc2[n+]1[O-]	Pf growth 48h inconclusive, Pf growth 96h 10.4µM
CCCC(=O)Nc1ccc(Cl)c(NC(=O)c2cccc(OC)c2)c1	HCV inh inconclusive
CCN(CC)CCCC(C)Nc1cc(/C=C/c2ccccc2Cl)nc2cc(Cl)ccc12 (stereo not drawn)	Pf growth 48h 0.48µM, Pf growth 96h 0.6µM (no result: HCV inh, AMA1-RON2 inh)
O=c1[nH]n2c(=O)c3c([nH]c2c1N=Nc1cccc(C(F)(F)F)c1)CCCC3	Pf growth 48h 13µM, Pf growth 96h inconclusive
O=C(/C=C/c1cccc(Cl)c1)Nn1c(-c2cccs2)nc2ccccc2c1=O	Pf growth 96h 2.1µM
CC(=O)N1CCOc2cc(S(=O)(=O)Nc3c(C)cccc3C(C)C)c(Cl)cc21	Pf growth 48h 8.28µM, Pf growth 96h 5.22µM (no result: HCV inh, AMA1-RON2 inh)
N#CC1=C(N)C(C#N)(C#N)[C@H](c2cccnc2)[C@H]2CN(C(=O)OCc3ccccc3)CC=C12	Pf growth 48h inconclusive, Pf growth 96h 13.1µM
O=C(Nc1nc2ccccc2n1CCN1CCOCC1)c1cn(-c2ccccc2)nc1-c1ccccc1	Pf growth 48h 10.4µM, HCV inh 10µM, Pf growth 96h inconclusive
O=C(NCCc1c[nH]c2ccccc12)C(=O)NCC1OCCCN1S(=O)(=O)c1cc(F)ccc1F (stereo not drawn)	Pf growth 48h 13µM, Pf growth 96h 3.3µM
CCOC(=O)/C(=C/c1ccccc1)NC(=O)c1ccco1	Pf growth 96h inconclusive
CCOC(=O)N1CCN(Cc2ccc3c(c2)OCO3)CC1	Pf growth 96h inconclusive
O=C(COc1ccc(Br)cc1)Nc1ccc(CN2CCOCC2)cc1	Pf growth 96h inconclusive (no result: HCV inh)
